Laboratory results reported in PubChem BioAssay (EPA / NIEHS).
Inconclusive results are not listed. The source made the active and inactive calls. The calls were made as follows: active = hit-call score of the fitted dose curve at least 0.9, where 1 is the maximum; inconclusive = response in the unintended direction; inactive = score below 0.9.

Experiment: ATG_M_32_TRANS: Attagene TRANS-FACTORIAL HepG2 Assay for M32 Transcription Factor (Internal Marker) (AID 2282984)
Conditions: HepG2 Attagene TRANS M32 internal marker reporter
Experimental: ATG_TRANS is a cell-based, multiplexed-readout assay that uses HepG2, a human liver cell line, with measurements taken at 24 hours after chemical dosing in a 24-well plate.ATG_M_32_TRANS is one of 30 assay component(s) measured or calculated from the ATG_TRANS assay. It is designed to make measurements of mRNA induction, a form of inducible reporter, as detected with fluorescence intensity signals by Reverse transcription polymerase chain reaction (RT-PCR) and Capillary electrophoresis technology.Data from the assay component ATG_M_32_TRANS was analyzed into 1 assay endpoint. This assay endpoint, ATG_M_32_TRANS, was analyzed in the positive analysis fitting direction relative to DMSO as the negative control and baseline of activity. Using a type of inducible reporter, measures of mRNA for gain-of-signal activity can be used to understand the background control at the transcription factor-level as they relate to the gene . Furthermore, this assay endpoint can be referred to as a secondary readout, because this assay has produced multiple assay endpoints where this one serves a background control function. To generalize the intended target to other relatable targets, this assay endpoint is annotated to the background measurement intended target family, where the subfamily is internal marker.
Human liver HepG2 cells are transiently transfected with multiple reporter transcription units (MRTUs) in 6-well plates using FuGene 6 reagent (Roche; 3 ml FuGene/1 mg DNA). The MRTU constructs are regulated by a cis-regulating element (promoter). […] A major difference between the CIS and TRANS system is that in CIS activities of endogenous TFs are measured, whereas the TRANS assay evaluates changes in activities of exogenous, chimeric NR-Gal4 proteins. […] At the end of 24 hour incubation, total RNA was isolated using TriZol reagent (Invitrogen). The isolated RNA is then reverse-transcribed using oligo(dT) primer and Mo-MLV reverse transcriptase (Invitrogen) with DNAse I (Ambion) treatment for 30 min. The one-tenth of the produced cDNA was amplified by PCR using Taq DNA polymerase (Invitrogen) and two reporter sequence-specific primers. The PCR products were fluorescently labeled by primer extension with 6-arboxyfluorescein (6-FAM) 5'-labeled reporter sequence-specific primer (2 min at 95 C, 20 s at 68 C and 10 min at 72 C) and these products were digested with 5U of HpaI (New England Biolabs) for 2h at 37 C. The fragments were purified using Qiaquick PCR columns (Qiagen), analyzed on an ABI 3130xL genetic analyzer (Applied Biosystems) with peak positions identified by using a set of X-rhodamine (ROX)-labeled MapMarker1000 molecular weight standards (BioVentures). The raw capillary electrophoresis data was processed using Attagraph software (Attagene).

outcome, inactive:
O=[N+]([O-])c1ccc(O)cc1C(F)(F)F
COC(C)(C)CCO
CN1CCOCC1
C=CC(C)(O)CCC=C(C)C (stereo not given)
CC(C)(C)CC(C)(C)c1ccc(OCCOCC[N+](C)(C)Cc2ccccc2)cc1
CCCCSCCCC
CC1(C)CCC[C@]2(C)[C@H]3CCO[C@]3(C)CC[C@@H]12
CCCCCCCCCC(C)C=O (stereo not given)
COc1ccccc1N=Nc1c(S(=O)(=O)O)cc2cc(S(=O)(=O)O)cc(NC(C)=O)c2c1O
CCCC[P+](CCCC)(CCCC)CCCC
NCCNc1cccc2ccccc12
CCCCCCC(CO)CCCC (stereo not given)
CC(C)CCCCCCCCCCCCCCC(=O)O
CCCCCc1ccco1
O=C1OC(=O)c2c(Cl)c(Cl)c(Cl)c(Cl)c21
CCOc1ccc(N=Nc2ccc(C=Cc3ccc(N=Nc4ccc(OCC)cc4)cc3S(=O)(=O)O)c(S(=O)(=O)O)c2)cc1
CCC(C)S (stereo not given)
COC(=O)Nc1ccc(Cl)c(Cl)c1
O=C(CC(=O)c1ccccc1)c1ccccc1
Brc1ccc(Br)c(Br)c1
CC(C=O)Cc1ccc(C(C)(C)C)cc1 (stereo not given)
C=CC(=O)OCCCC
CC1(C)COCN1
CC(=O)O[C@H]1C[C@@H]2CC[C@@]1(C)C2(C)C
CCC(=O)OCCOc1ccccc1
CC(CN=Cc1ccccc1O)N=Cc1ccccc1O (stereo not given)
C=C(C)C(=O)OCCOCCOCCOC(=O)C(=C)C
O=C(O)c1cccnc1C(=O)O
CC(C)CC(C)CC(O)CC(C)C (stereo not given)
CCCCC(CC)C(=O)OC(C)C (stereo not given)
CC1CC(O)CC(C)(C)C1 (stereo not given)
CS(=O)(=O)OCCCCOS(C)(=O)=O
CCCCCCCCCCCCCCCC(=O)OC/C=C(C)/C=C/C=C(C)/C=C/C1=C(C)CCCC1(C)C
C#CC(C)(O)CC(C)C (stereo not given)
CN(C)C(=S)SC(=S)N(C)C
IC(I)I
FC(F)(F)COCC(F)(F)F
CCN(CCC#N)c1ccc(N=Nc2ccc([N+](=O)[O-])cc2)cc1
CC1=NN(c2ccc(S(=O)(=O)O)cc2)C(=O)C1
NCC1CCCC(CN)C1 (stereo not given)
